Laboratory results published in PubChem BioAssay AID1345085 (National Center for Advancing Translational Sciences (NCATS), 2018).
Inconclusive results are not listed. Calls of active or inactive are those of the source. The call rests on the fitted dose curve; in most records, active means well fitted cell-killing curve with a large enough effect; inconclusive means small, poorly fitted or top-dose-only effect, or effect the other way; inactive means no such curve, though single readings can be large or run the other way.
Further: nearly all actives have a fitted effect of over 55% in size.
Potency means the concentration at half of the fitted maximal effect.

The compounds below were run on PA-1 (assay: Confirmatory qHTS for gynecologic anti-cancer compounds from libraries of approved drugs and bioactive compounds). Details: gynecologic cancer cell panel viability, ATPlite luminescence, 48 h; series mostly up to 57.6 µM.
How it was run: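 Cells (1,000/well) plated 16 h, then exposed 48 h at 37 °C to 11 concentrations (1:3) from 57.5 uM to 0.977 nM. Viability by ATPlite luminescence after 15 min; IC50 derived, with HEK 293T used for selectivity index.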
With `N=C(N)c1ccc(OCCCCCOc2ccc(C(=N)N)cc2)cc1` the Potency was 4.32 µM (active). `Cc1cc(Nc2nc(N[C@@H](C)c3ncc(F)cn3)ncc2Cl)n[nH]1` was tested, and the Potency was 3.85 µM (active). With `C=CC(=O)Nc1cc2c(Nc3ccc(F)c(Cl)c3)ncnc2cc1OCCCN1CCOCC1` the Potency was 30.6 µM (active). `CN(C)C1CCN(C(=O)c2ccc(NC(=O)Nc3nc(N4CCOCC4)nc(N4CCOCC4)n3)cc2)CC1` was tested, and the Potency was 1.09 µM (active). In the case of `CCCC(=O)O[C@]1(C(=O)CCl)[C@@H](C)C[C@H]2[C@@H]3CCC4=CC(=O)C=C[C@]4(C)[C@@]3(F)C(=O)C[C@@]21C`, the Potency is reported as 19.3 µM (active). For `Cc1ccc(C(=O)Nc2cccc(C(F)(F)F)c2)cc1-c1ccc2nc(NCCN3CCOCC3)ncc2c1`, the Potency was 17.2 µM (active). In the case of `CCCC(Nc1nc(-c2ccc(NC(=O)NCC)c(OC)c2)ncc1C)c1cccnc1` (centres undefined), the Potency is reported as 0.137 µM (active). `Nc1ccccc1NC(=O)c1ccc(CNc2nccc(-c3cccnc3)n2)cc1` was tested, and the Potency was 1.09 µM (active). In the case of `CCc1cccc(CC)c1NC(=O)N1Cc2[nH]nc(NC(=O)c3ccc(N4CCN(C)CC4)cc3)c2C1`, the Potency is reported as 2.43 µM (active). In the case of `Cc1c(NC(=O)OCC2COCCN2)cn2ncnc(Nc3ccc4c(cnn4Cc4cccc(F)c4)c3)c12` (centres undefined), the Potency is reported as 27.3 µM (active). With `CN1CCN(c2ccc(OC(F)(F)F)c(Nc3ncc4c(n3)-c3c(c(C(N)=O)nn3CCO)CC4)c2)CC1` the Potency was 0.153 µM (active). With `CC(Oc1cc(-n2cnc3ccc(CN4CCN(C)CC4)cc32)sc1C(N)=O)c1ccccc1C(F)(F)F` (centres undefined) the Potency was 2.43 µM (active). For `Cc1cc(SCc2sc(-c3ccc(C(F)(F)F)cc3)nc2C)ccc1OCC(=O)O`, the Potency was “inactive”. `CCN1C[C@H](C)n2c(c(O)c3c(=O)n(Cc4ccc(F)c(Cl)c4)nc(C(=O)NC)c32)C1=O` was tested, and the Potency was “inactive”. In the case of `CC(C)(C(=O)NCC(F)(F)C(F)(F)F)C(=O)NC1C(=O)Nc2ccccc2-c2ccccc21` (centres undefined), the Potency is reported as 9.68 µM (active). For `CCn1c(-c2nonc2N)nc2c(C#CC(C)(C)O)ncc(OCC3CCCNC3)c21` (centres undefined), the Potency was 7.69 µM (active). For `COc1ccc2cc3[n+](cc2c1OC)CCc1cc2c(cc1-3)OCO2`, the Potency was 0.968 µM (active). In the case of `COc1ccc(-c2cc3nccn3c(Nc3ncccc3C(N)=O)n2)cc1OC`, the Potency is reported as 6.11 µM (active). In the case of `Cc1ccn(-c2ccc(-c3ncco3)cc2)c(=O)c1-c1ccc2nc(N)ncc2c1`, the Potency is reported as 27.3 µM (active). In the case of `OCc1ccc(-c2ccc(-c3ccc(CO)s3)o2)s1`, the Potency is reported as “inactive”. In the case of `COc1cc(Nc2c(C#N)cnc3cc(OCCCN4CCN(C)CC4)c(OC)cc23)c(Cl)cc1Cl`, the Potency is reported as 13.7 µM (active). `CN(NC(=O)CC(=O)NN(C)C(=S)c1ccccc1)C(=S)c1ccccc1` was tested, and the Potency was 0.0544 µM (active). In the case of `COc1cccc2c1C(=O)c1c(O)c3c(c(O)c1C2=O)C[C@@](O)(C(=O)CO)C[C@@H]3O[C@H]1C[C@H](N)[C@H](O)[C@H](C)O1`, the Potency is reported as 0.432 µM (active). For `CN(C)CC/C=C1\c2ccccc2COc2ccccc21`, the Potency was “inactive”. With `Cc1[nH]c2ccccc2c1CCNCc1ccc(/C=C/C(=O)NO)cc1` the Potency was 0.122 µM (active). In the case of `CN1CCN(Cc2ccc(NC(=O)Nc3ccc(Oc4cc(NC(=O)C5CC5)ncn4)cc3)cc2C(F)(F)F)CC1`, the Potency is reported as 0.193 µM (active). With `CCN(CC)CCOc1ccc(/C(=C(\Cl)c2ccccc2)c2ccccc2)cc1` the Potency was 28.2 µM (active). With `CCN(CC)CCNC(=O)c1c(C)[nH]c(/C=C2\C(=O)Nc3ccc(F)cc32)c1C` the Potency was 8.91 µM (active). In the case of `COc1c(C)c2c(c(O)c1C/C=C(\C)CCC(=O)OCCN1CCOCC1)C(=O)OC2`, the Potency is reported as 0.485 µM (active). With `Cc1cc(C(=O)N2CCN(c3cccc(Cl)c3)CC2)n(-c2ccccc2)n1` the Potency was 3.43 µM (active). `CN1CCN(CCOc2cc(OC3CCOCC3)c3c(Nc4c(Cl)ccc5c4OCO5)ncnc3c2)CC1` was tested, and the Potency was 19.3 µM (active). For `CC(=O)O[C@H]1C(=O)[C@@]2(C)[C@H]([C@H](OC(=O)c3ccccc3)[C@]3(O)C[C@H](OC(=O)[C@H](O)[C@@H](NC(=O)c4ccccc4)c4ccccc4)C(C)=C1C3(C)C)[C@]1(OC(C)=O)CO[C@@H]1C[C@@H]2O`, the Potency was 0.0092 µM (active). `Cc1csc(NC(=O)c2sc3nc4c(c(C(F)(F)F)c3c2N)CCC4)n1` was tested, and the Potency was 3.43 µM (active). In the case of `O=C(Nc1cn[nH]c1-c1nc2ccc(CN3CCOCC3)cc2[nH]1)NC1CC1`, the Potency is reported as 3.85 µM (active). For `COc1ccc2c(c1OC)C(=O)O[C@@H]2[C@H]1c2c(cc3c(c2OC)OCO3)CCN1C`, the Potency was 24.3 µM (active). For `CC(C)n1nc(-c2cc3cc(O)ccc3[nH]2)c2c(N)ncnc21`, the Potency was 13.7 µM (active). For `CCN1CCN(Cc2ccc(-c3cc4c(NC(C)c5ccccc5)ncnc4[nH]3)cc2)CC1` (centres undefined), the Potency was 24.3 µM (active). For `COc1ccc(OC)c(-c2nnc3ccc(-c4ccc(OC)c(O[C@@H]5CCOC5)c4)nn23)c1`, the Potency was 5.44 µM (active). For `CCN(CC)CCCC(C)Nc1c2ccc(Cl)cc2nc2ccc(OC)cc12` (centres undefined), the Potency was 27.3 µM (active).
